The full list was thinned out, with hits kept by preference.
Pf Dd2 growth – blocks in vitro growth of P. falciparum Dd2 | actives 4.3% (n = 120,000) | Potency, µM (titrated, usually from 28.9 µM), inactives show top-dose activity, negative = inhibition, actives largely listed as inhibitors | P. falciparum Dd2 growth, SYBR Green, 72 h; active = well fitted inhibition curve with a large enough effect;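 also: plate controls were DMSO vehicle for no effect and reference drug for full effect; nearly all actives have a fitted effect of over 65% in size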
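Readout: SYBR Green fluorescence, 485 nm excitation, 535 nm emission, after ~16 h lysis at 37C. Before that, Dd2-infected red cells (2.5% hematocrit) grew 72 h with compound, 29 uM top final concentration.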
* hit, by the source's call; i = inactive; [ ] = dose if it differs, or a comment. Potency is read from the fitted curve at half-maximal effect.

SMILES | Pf Dd2 growth
COCC1CN(C(C)=O)CC12CCN(S(=O)(=O)c1ccc(F)cc1)CC2 (stereo not given) | i
Cc1nn(-c2ccc(F)cc2)c(C)c1[C@@H]1C=C[C@@H](NC(=O)NC(C)C)C1 | 8.9µM*
O=C(O)C1(c2ccccc2)CCN(S(=O)(=O)c2cccc(C(F)(F)F)c2)CC1 | 6%
COc1ccc(OC)c(S(=O)(=O)N2CCC(Oc3ccccc3-c3nc(C)no3)C2)c1 (stereo not given) | -11%
COc1ccc(CC(=O)N2CC(=O)Nc3ccc(Br)cc3C2c2ccc(F)cc2)cc1 (stereo not given) | -18%
O=C1NC2(CCCN(Cc3ccncc3)C2)COc2ccccc21 (stereo not given) | -21%[44.1 µM]
O=C(NCC(F)F)C1CCCN(c2nc3ncccc3o2)C1 (stereo not given) | -14%[44.1 µM]
C=CCN(Cc1ccccc1OC)C(=O)c1cnn(CCC)c1C | -11%
CCOc1ccc2c(n1)CCN(C(=O)c1ccoc1)C2 | 23%
Cc1cccc(OCC(=O)NC2CCc3nn(CC4CC4)c(=O)n3CC2)c1 (stereo not given) | -16%
Cc1ccc(CNC(=O)c2ccc3nc(SCc4ccc(F)cc4)[nH]c3c2)cc1 | i
CCOC(=O)c1cccc(Nc2nc(C(=O)OCC)nc3ccccc23)c1 | 7.9µM*
COc1cccc(C2C=C(c3ccccc3)Nc3c(C(=O)Nc4ccccc4)cnn32)c1OC (stereo not given) | 0%
O=C(Cc1ccccc1)N1CCC[C@H]1c1nc(-c2ccccc2)no1 | 10µM*
Cc1nc(C)c(C(=O)NCc2cccnc2N(C)C2CCCCC2)s1 | -26%
COc1ccccc1CCC(=O)N1CC(c2noc(-c3ccccc3)n2)C1 | 0%
Cc1ccc(-c2nc(C3CC(=O)N(C4CCCCC4)C3)no2)cc1 (stereo not given) | 55%
O=C1NCCCCCCN(S(=O)(=O)c2cccnc2)[C@H]2C[C@H](c3nc(-c4cccnc4)no3)C[C@@H]12 | 2.8µM*
COC[C@@H]1CN(C(=O)c2ccn[nH]2)C[C@H]1c1ccncc1 | 0%
CC1CCCN(C(=O)c2ccc(CSc3nc4ccncc4n3Cc3ccccc3)cc2)C1 (stereo not given) | 11µM*
c1ccc(CN2CCc3c(sc4ncnc(N5CCOCC5)c34)C2)cc1 | 7.9µM*
COCCc1noc(C2CN(C(=O)Nc3ccc(C)c(C)c3)C2)n1 | -14%
CCC1(N2CCN(S(=O)(=O)c3ccc(Cl)s3)CC2)CCN(C(=O)C(C)C)C1 (stereo not given) | -11%
OCC1(Cc2ccccc2)CCN(Cc2ccccc2-c2ccco2)CC1 | 8.9µM*
CC(C)CC(=O)Nc1cccc(-c2nc3ccccc3[nH]2)c1 | 22%
SMILES | Pf Dd2 growth
Cc1ccc(-n2c(SCC(=O)Nc3cccc(Cl)c3)nc3n[nH]c(C)c3c2=N)cc1 | 13µM*
CCCNC(=O)NC[C@H]1O[C@@H]2C[C@@H](CC(=O)NCc3nccn3C)O[C@@H]2[C@@H]1O | 2%[44.1 µM]
O=C(NC1CCCC1)N1CCCC(Cn2c(C3CC3)nc3cccnc32)C1 (stereo not given) | i
O=C(Nc1ccc([C@H]2OCC(=O)N(Cc3ccc(F)cc3)[C@@H]2CO)cc1)C1CC1 | -10%[44.1 µM]
Cc1ccc(C(=O)c2cn(Cc3ccccc3F)c3cc4c(cc3c2=O)OCCO4)cc1 | -10%
COC[C@@H]1CN(C(=O)Cc2cccc(OC)c2)C[C@H]1c1ccccn1 | -3%
Cc1cnn(CC(=O)N2CCc3nn(Cc4ccccc4)c(=O)n3CC2)c1 | 13%
COCC1CN(C2CCC2)CC12CCN(C(=O)c1cccs1)CC2 (stereo not given) | -11%
O=C(CN1C(=O)C2(SCC(=O)N2c2ccc(F)c(F)c2)c2ccccc21)Nc1cccc(Cl)c1 (stereo not given) | 13µM*
CC(C)c1noc([C@@H]2C[C@H]3C(=O)NCCCCCCN(C(=O)c4ccco4)[C@H]3C2)n1 | -8%
COc1cccc(CCC(=O)NCCC2CCN(C(=O)Nc3ccc(C)c(F)c3)CC2)c1 | -28%
O=C(Cn1ccn2nc(-c3ccc(F)cc3)c(CO)c2c1=O)Nc1ccc(C(F)(F)F)cc1 | -2%
Cc1nnc2n1CCC(NC(=O)c1cccn1C)CC2 (stereo not given) | 28%
c1ccc(-c2nc(-c3ccncc3)no2)c(OC2CCNC2)c1 (stereo not given) | 13µM*
COc1ccccc1NC(=O)N1CCc2cc(OC)c(OC)cc2C1CNC(=O)c1ccco1 (stereo not given) | 7.1µM*
COc1ccc2nc3sc(C(=O)Nc4ccccc4F)cc3cc2c1 | 9%
COc1ccccc1OCCn1c(COc2cc(C)ccc2C)nc2ccccc21 | 6.3µM*
Cc1cccc(C)c1Nc1sc(C(=O)c2ccccc2)c(N)c1S(=O)(=O)c1ccccc1 | i
COc1ccc(-c2nc3cc(C)ccc3cc2CN2CCN(C)C(CCO)C2)cc1 (stereo not given) | 10µM*
CCn1c(-c2ccccc2)nn(CC(=O)NCc2ccsc2)c1=O | 7%
COc1ccc(C2=NOC3(CCN(C(=O)c4ccc(C(F)(F)F)cc4)C3)C2)cc1 (stereo not given) | i
CCOCc1nc(C2CCCN(C(=O)c3cccc(F)c3)C2)no1 (stereo not given) | -11%
CCOc1ccc(C(=O)N2CC(=O)Nc3ccc(F)cc3C2c2ccc(F)cc2)cc1 (stereo not given) | 9%
COc1ccccc1CCN1CCC(CN(C)Cc2n[nH]c(C)n2)CC1 | 14%
CC(C)(C)C1CCc2c(sc(NC(=O)c3cc(-c4ccc(F)cc4)on3)c2C#N)C1 (stereo not given) | 33%
SMILES | Pf Dd2 growth
CC(C)(C)n1ccc(C(=O)N2CCN(c3cccc(Cl)c3)C(=O)C2)c1 | -8%
Cc1ccc(NC(=O)N2CCc3c(C(=O)NCCc4ccccn4)cccc32)cc1 | -18%
O=C(CCC1N=C2c3ccccc3N=C(SCc3ccc(Cl)cc3)N2C1=O)NCc1cccs1 (stereo not given) | 57%
COCC1CN(C2CCC2)CC12CCN(C(=O)c1ccoc1)CC2 (stereo not given) | 6%
COc1ccc(-c2cnc3[nH]cc(CC(=O)N4CCNC(=O)C4)c3c2)cc1 | 7.9µM*
COCc1ncc(C)n1C1CCN(C(=O)C2CCC2)CC1 | -4%
O=C(Nc1ccccc1)N1CCCC(c2nc(CCOCC3CCCC3)no2)C1 (stereo not given) | i
O=C(Cn1cccc1-c1nc(-c2ccccc2)no1)NCc1ccc(F)cc1Cl | i
O=C(NC1C[C@H]2CC[C@@H](C1)N2C(=O)CCCc1ccccc1)c1ccc(F)cc1 (stereo not given in full) | 8.9µM*
Cc1cccc(C(=O)N2CC(c3noc(C4CCCN4CC4CC4)n3)C2)c1 (stereo not given) | -6%
CCS(=O)(=O)N1CCC(N2C(=O)[C@H](OCCOC)[C@@H]2c2ccncc2)CC1 | i
COC[C@@H]1CN(c2ncccn2)C[C@H]1C(=O)NCc1ccccn1 | -9%
Cc1cccc(C(=O)N2CCCCCNC(=O)[C@H]3C[C@H](C(=O)N4CCc5ccccc5C4)C[C@H]32)c1 | 8.9µM*
CCCNC(=O)C1COC2(CCN(C(=O)c3ccc(F)cc3)CC2)N1C(=O)c1ccccc1 (stereo not given) | -13%
Cc1ccccc1[S+](=O)([O-])N1CCC2OCCN(Cc3ccccc3F)C(=O)C2C1 (stereo not given) | i
C#CCN(C)C(=O)CC1COc2ccc(C(=O)N3CCOCC3)cc2N1C (stereo not given) | -11%
COc1ccccc1Nc1cnc2ccc(-c3ccccc3OC)nn12 | -4%[44.1 µM]
COc1ccc(-n2nc3ccc(NC(=O)c4cccc(OCCC(C)C)c4)cc3n2)cc1 | i
CCCNC(=O)C[C@@H]1CCN(S(=O)(=O)c2c(C)noc2C)C[C@@H]1CC | -5%[44.1 µM]
